Data reported in PubChem BioAssay (NCI).
Compounds without any hit were thinned out: in the full panel of roughly 79,000, 15% have a hit. Values without a mark were called inactive. The source made the active and inactive calls. Rule as the data show it: active = growth inhibition above about 70%; inactive = the rest.

Legend:
[1] = NCI Yeast Anticancer Drug Screen. Data for the rad50 strain (AID 155);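 also: 0% = growth of vehicle-only cultures of the same strain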; settings: S. cerevisiae rad50 strain growth inhibition, active compounds read high
Summary of the method: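 DNA repair mutant yeast, compound exposure, growth read-out; inhibition is taken relative to vehicle.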

[2] = NCI Yeast Anticancer Drug Screen. Data for the mec2-1 strain (AID 157); settings: S. cerevisiae mec2-1 strain, active compounds read high
Summary of the method: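 Cells of the genetically defined mec2-1 yeast strain are incubated with test compound. Inhibition of growth is calculated against vehicle-treated controls.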

[3] = NCI Yeast Anticancer Drug Screen. Data for the sgs1 mgt1 strain (AID 161);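 also: 0% = growth of cultures given vehicle only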; settings: S. cerevisiae sgs1 mgt1 strain, active compounds read high
Summary of the method: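 Inhibition of yeast growth, normalised to vehicle-treated controls, is reported for a strain bearing genetic alterations in DNA damage repair.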

[4] = NCI Yeast Anticancer Drug Screen. Data for the cln2 rad14 strain (AID 165);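 also: 0% = growth equal to vehicle treated cultures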; settings: S. cerevisiae cln2 rad14 strain, active compounds read high
Summary of the method: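 The screen exposed genetically defined yeast (cln2 rad14) to test compounds and scored growth inhibition relative to vehicle-treated controls.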

[5] = NCI Yeast Anticancer Drug Screen. Data for the bub3 strain (AID 167); settings: S. cerevisiae bub3 mutant strain, active compounds read high
Summary of the method: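 In this screen, a yeast mutant lacking normal mitotic checkpoint function is challenged with compound. Relative growth versus vehicle gives the inhibition value.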

[6] = NCI Yeast Anticancer Drug Screen. Data for the mlh1 rad18 strain (AID 175); settings: S. cerevisiae mlh1 rad18 strain growth inhibition, active compounds read high
Summary of the method: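 Compound-treated yeast growth, normalised to vehicle controls. Strain bears defined DNA repair mutations.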

[7] = at 5.0 µM (retest, dose inferred, filed as 0.5)
[8] = at 50.0 µM (retest, dose inferred, filed as 5.0)

Row | SMILES | growth inhibition [1, 7] [%] | growth inhibition [1, 8] | growth inhibition ([1]; at 50.0 µM) | growth inhibition [2, 7] [%] | growth inhibition [2, 8] | growth inhibition ([2]; at 50.0 µM) | growth inhibition [3, 7] | growth inhibition [3, 8] | growth inhibition ([3]; at 50.0 µM) | growth inhibition [4, 7] [%] | growth inhibition [4, 8] | growth inhibition ([4]; at 50.0 µM) | growth inhibition [5, 7] [%] | growth inhibition [5, 8] | growth inhibition ([5]; at 50.0 µM) | growth inhibition [6, 7] [%] | growth inhibition [6, 8] | growth inhibition ([6]; at 50.0 µM)
1 | Cn1cnc([N+](=O)[O-])c1Sc1nc2cccnc2s1 | 45 | 80% (active) | 79.5% (active) | 34 | 77% (active) | 77.1% (active) | 40% | 59% | 67.8% | 29 | 44% | 52% | 38 | 68% | 71.8% (active) | 54 | 90% (active) | 75.6% (active)
2 | Cc1ccc(I)c(C(C)(C)O)c1 | 4 | 71% (active) | 94.8% (active) | 4 | 75% (active) | 56.6% | 4% | 77% (active) | 58.6% | 1 | 30% | 30.8% | -1 | 86% (active) | 95.2% (active) | 7 | 91% (active) | 70.2% (active)
3 | CCCCCCN(CCCCCC)CC(O)c1cc(-c2ccccc2)nc2c(O)cccc12 (stereo not given) | 4 | 56% | 23.7% | 7 | 73% (active) | 22.6% | -118% | 95% (active) | 93.8% (active) | 4 | 42% | 8.2% | 8 | 92% (active) | 40% | 30 | 87% (active) | 33.5%
4 | O=c1ccccc(Br)c1O | 12 | 97% (active) | 98.7% (active) | 10 | 93% (active) | 97.8% (active) | 6% | 97% (active) | 99.6% (active) | 19 | 87% (active) | 93.1% (active) | 8 | 98% (active) | 97.6% (active) | 9 | 97% (active) | 98.9% (active)
5 | Cc1c(Cl)nc(-c2ccccc2)nc1C(=O)CCl | 43 | 78% (active) | 22.1% | 67 | 91% (active) | -0.1% | 90% (active) | 93% (active) | 70.5% (active) | 22 | 66% | 9.45% | 38 | 86% (active) | -34.3% | 65 | 89% (active) | 4.5%
